Assay outcomes from PubChem.
DAX1 inh-1: DAX1 (NR0B1) inhibitors, primary screen, cell-based, HEK293, Gal4-DAX1, luciferase luminescence. HEK293 Gal4-DAX1 luciferase reporter. inhibition, % at 6.75 µM. 340,000 compounds, 0.99% hits. AID 504766, 2011;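 active = inhibition above the mean over all tested compounds plus 3 SD, cut at about 4.2% in these data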;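 note: inhibition shows as a rise in luminescence from relieved DAX1 repression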
Target sequence (P51843 207-470 limits assumed): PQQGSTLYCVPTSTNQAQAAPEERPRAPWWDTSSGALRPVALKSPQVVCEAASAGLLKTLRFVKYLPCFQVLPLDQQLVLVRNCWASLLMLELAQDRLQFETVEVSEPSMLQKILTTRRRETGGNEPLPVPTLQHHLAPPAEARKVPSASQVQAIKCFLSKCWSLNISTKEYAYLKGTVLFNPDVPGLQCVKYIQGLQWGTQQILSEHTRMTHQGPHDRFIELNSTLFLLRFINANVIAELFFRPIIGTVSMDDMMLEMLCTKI
DAX1 inh-2: DAX1 (NR0B1) inhibitors on StAR promoter, primary screen, cell-based, luminescence, SF-1 (NR5A1), full-length DAX-1; 370,000 compounds, 1.1% hits; AID 652010, 2013; inhibition, % at 6.8 µM; HEK293T StAR-luciferase reporter, SF-1/DAX-1 repression relief;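 active = inhibition above the mean over all tested compounds plus 3 SD, cut at about 3.6% in these data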;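 note: higher inhibition means more luminescence from relief of DAX-1 repression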
hgDAF12 agonist: H. glycines DAF-12 receptor agonists, primary screen, cell-based, luminescence, HEK293, GAL4 fusion, UAS-luciferase; Nuclear hormone receptor DAF-12 (Heterodera glycines), GAL4 fusion; HEK293 GAL4-hgDAF12 UAS-luciferase reporter, agonist luminescence; normalized to butyrate control; activation, % at 6.8 µM; 370,000 compounds, 1.8% hits; AID 687014, 2013;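 active = activation above a cutoff set at the mean of all screened compounds plus 3 SD, cut at about 10% in these data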
hcDAF12 agonist: H. contortus DAF-12 nuclear receptor activators, primary screen, cell-based, luminescence, HEK293, lit1-tk-luc reporter. HEK293 hcDAF-12 lit1-tk-luc reporter; 0% DMSO, 100% Δ7-dafachronic acid. AID 652067, 2013. 370,000 compounds, 1.4% hits. activation, % at 6.8 µM;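 active = activation above the mean of all tested compounds plus 3 SD, cut at about 5.5% in these data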
ssDAF12 agonist: S. stercoralis DAF-12 nuclear receptor activators, primary screen, cell-based, luminescence, HEK293, GRIP1 co-expression, lit1-tk-luc; 370,000 compounds, 1% hits; activation, % at 6.8 µM; AID 652126, 2013; Nuclear hormone receptor DAF-12 (Strongyloides stercoralis); HEK293 ssDAF-12/GRIP1 lit1-tk-luc reporter; % of 3 µM dafachronic acid response;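 active = activation above the mean over all tested compounds plus 3 SD, cut at about 0.9% in these data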
Numbers stand for hits; . = inactive; / = no result shown; ! = repeats disagree. The list is not random: actives were taken first. Their share in the collection is about 4.1%.

SMILES | DAX1 inh-1 | DAX1 inh-2 | hgDAF12 agonist | hcDAF12 agonist | ssDAF12 agonist
O=C(CNC(=O)c1cccc(S(=O)(=O)N2CCc3ccccc32)c1)Nc1ccccc1Br | . | . | . | . | 1.2
CC1NC(=O)c2cc3ccccc3cc2-n2c1nc1cc(Cl)ccc1c2=O (stereo not given) | . | . | . | . | 1.1
Cc1nc(C(=O)NNC(=O)c2ccccc2)c(C(F)(F)F)o1 | 4.3 | . | . | . | .
Cc1ccc(-n2c(SCC(=O)Nc3ccc(S(=O)(=O)Nc4cc(C)nc(C)n4)cc3)nnc2-c2ccncc2)cc1 | / | . | . | . | .
Cc1cc(C)nc(SC2CCCCC2O)n1 (stereo not given) | . | . | . | 5.8 | .
COc1ccc2c(C(=O)c3ccc(C)cc3)n(CCCC(N)=O)[n+]([O-])c2c1 | . | . | . | 6.1 | .
Cc1ccc(-n2c(SCC(=O)Nc3ccc4c(c3)OCCO4)nnc2-c2cccnc2)cc1 | / | . | . | . | .
S=C(NCc1ccccc1Cl)Nc1ccccc1Cl | 7.4 | . | . | . | .
Cc1cc(C(=O)C(=O)N(C)C)c(C)n1-c1ccc(Cl)c(Cl)c1 | . | . | . | . | .
COC(=O)c1c(NC(=O)CN2CCN(c3ccccc3Cl)CC2)sc(C)c1C | . | . | . | . | 1.1
Cc1nc2ccc(C(=O)Nc3ccccc3Cl)cc2s1 | . | . | 11 | . | .
CCn1ncc(C(=O)Nc2ccc(F)cc2)c1C | . | . | . | . | 1.7
Fc1ccc(-c2ccc3c(n2)CCCN3Cc2ccccn2)cc1 | / | 3.8 | . | . | .
C=C(C1=CCN(S(=O)(=O)C(C)(C)C)[C@H]1CCO)c1ccccc1 | 5.8 | . | . | . | .
COC(=O)c1ccccc1NC(=O)C1CCN(c2ncnc3c2nc2n3CCCCC2)CC1 | 4.8 | . | . | . | .
COc1ccc(Cl)c(-c2cc(C(=O)Nc3ccc(F)cc3)[nH]n2)c1 | / | . | 12 | . | .
CN1C(=O)Nc2cccc3cccc1c23 | 4.4 | . | . | . | .
Nc1c(C(=O)N/N=C/c2cccnc2)oc2nc(-c3ccccc3)cc(-c3ccco3)c12 | / | . | . | . | .
Cc1cc(NC(=O)C(=O)NCc2cccc(Cl)c2)no1 | 5.5 | . | . | . | .
Cc1cc(C)c(S(=O)(=O)Nc2ccccn2)c(C)c1 | 4.3 | . | . | . | .
CC(C)c1ccc(OC[C@@H](O)CN2CCC(C(O)(c3ccccc3)c3ccccc3)CC2)cc1 | / | . | . | . | .
Cc1ccc(NC(=O)c2oc3ccccc3c2NC(=O)c2ccc3c(c2)OCO3)cc1 | . | . | . | . | 1.1
COc1cccc(C(=O)NCCN2C(=O)C3C4C=CC(C4)C3C2=O)c1 (stereo not given) | / | . | . | . | .
Cc1nc2ccc(NC(=O)CCS(=O)(=O)c3ccccc3)cc2s1 | 5.2 | . | . | . | .
Cc1cc(C)cc(NC(=O)c2cc3c(=O)n4ccccc4nc3s2)c1 | . | . | . | . | .
SMILES | DAX1 inh-1 | DAX1 inh-2 | hgDAF12 agonist | hcDAF12 agonist | ssDAF12 agonist
N#Cc1cccc(NC(=O)OCCCN2CCC3(CCCCC3)C2=O)c1 | / | . | . | . | .
CC(=O)N1CCN2C(=O)C1CCCC(=O)c1cc(C(C)C)ccc12 (stereo not given) | . | . | . | . | .
COC[C@@H]1CCCN1c1cccc2c1S(=O)(=O)N1CC[C@H](C1)O2 | / | . | . | . | .
Cc1cccc(C)c1NC(=O)COC(=O)C1C2CC3OC(=O)C1C3C2 (stereo not given) | 5.2 | . | . | . | .
CC(=O)c1c(C)[nH]c(C(=O)COC(=O)C2CC2)c1C | . | . | . | . | .
NNC(=O)c1nnsc1-c1csnn1 | . | . | 10 | . | .
COc1ccc(Nc2nc(-c3cccs3)cs2)c(OC)c1 | 4.9 | . | . | . | 1.1
CC1=C(C(=O)OCC2CCCO2)C(c2coc3ccc(C)cc3c2=O)C2=C(CCCC2=O)N1 (stereo not given) | . | . | . | . | 1.7
O=C(CCN1C(=O)/C(=C\c2ccccc2F)SC1=S)Nc1ccc(C(=O)O)c(O)c1 | . | 3.9 | . | . | .
CCCCNC(=O)c1cc2c(=O)n3cccc(C)c3nc2s1 | . | . | . | . | .
Cc1nn(-c2ccccc2)c2sc(C(=O)NC3CCCc4ccccc43)cc12 (stereo not given) | / | . | . | . | .
C[C@H]1COc2cc(Br)ccc2S(=O)(=O)N1Cc1cn(Cc2ccc(Cl)cc2)nn1 | / | . | . | . | .
CC(C)[C@H](NC(=O)c1ccc(Cl)cc1Cl)C(=O)N1CCC[C@H]1C(=O)NCCc1ccccc1Cl | / | . | . | . | .
Cc1ccc(C2c3[nH]c4ccccc4c3C[C@H]3C(=O)N(c4ccccc4C(=O)NCCCN4CCOCC4)C(=O)N23)cc1 (stereo not given in full) | . | . | . | . | .
C=CCN1[C@H](CO)[C@H](c2ccc(C#CC3(O)CCCC3)cc2)[C@@H]1C#N | / | . | . | . | .
Nc1c2c(=O)[nH]c(O)cc2nn1-c1ccccc1 | . | . | . | . | 1.2
C[C@]12Cc3ccccc3C1CC1=N[C@@H](c3ccc(C(F)(F)F)cc3)O[C@@]13C[C@@H]2C(=O)N3C1CCN(Cc2ccccc2)CC1 (stereo not given in full) | / | . | . | . | .
Nc1nc2ccccc2cc1-c1cccs1 | 5.4 | . | . | . | .
CCOC(=O)COC(=O)c1ccc(O)cc1 | . | . | . | . | .
COc1ccc(C(=O)Nc2ccccc2C(=O)Nc2ccccc2C(=O)O)cc1 | . | . | . | . | .
COC(=O)[C@]12C[C@H](CC(=O)NCC34CC5CC(CC(C5)C3)C4)C(=O)N(Cc3ccc4c(c3)OCO4)C1=C[C@H](C(C)C)O[C@@H]2C1CC1 | / | . | . | . | .
C[C@H]1[C@@H](OC(=O)Nc2ccccc2F)CC[C@@]23CCCN2C(=O)CCC[C@@H]13 | / | / | . | . | .
C[C@H]1[C@@H](NC(=O)C2CCOC2)CC[C@@]23CCCN2C(=O)CCC[C@@H]13 (stereo not given in full) | / | / | . | . | .
O=C(Nc1ccc(N=Nc2ccccc2)cc1)c1ccccc1Cl | . | 3.9 | 11 | . | .
Nc1cc(C(F)(F)F)ccc1Nc1ccccc1 | . | . | . | . | 0.9
O=C(Nc1cccc(-c2csc(Nc3ccc(Cl)cc3)n2)c1)c1ccccc1 | . | . | . | . | .
COc1cc(C(NC(=O)C(F)(F)F)C2CCCC=C2c2ccccc2)cc(OC)c1OC (stereo not given) | / | . | . | . | .
